Source: PubChem BioAssay (NCI)
Values joined by “and” are separate entries in the source; they are usually repeats but may differ in a detail not shown here. Equal entries are not always repeated. About 83,000 compounds went through this panel and 20% of them were active in at least one assay; those are over-represented in the sample as a whole.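 How to read the values: 0–100, growth inhibition (40 = 60% inhibited); 0, no net growth; -100 to 0, cell death (-40 = 40% of starting cells died; -100 = all dead).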 Active and inactive are the calls of the source. How the source made its calls: active means growth percent below 10; inactive means the rest.

What was measured:
Experiment in all cases: NCI-60 one-dose screen, 48 h (100 = growth as untreated, 0 = no growth, -100 = all killed)
Conditions in all cases: 10 µM unless noted
NCI-H23 lung = test system: NCI-H23 lung
NCI-H226 lung = test system: NCI-H226 lung
NCI-H322M lung = test system: NCI-H322M lung
HOP-62 NSCLC = test system: HOP-62 NSCLC
NCI-H460 lung = test system: NCI-H460 lung
HOP-92 NSCLC = test system: HOP-92 NSCLC
NCI-H522 lung = test system: NCI-H522 lung
A549/ATCC NSCLC = test system: A549/ATCC NSCLC
786-0 renal = test system: 786-0 renal
COLO 205 colon = test system: COLO 205 colon

| Compound | growth (NCI-H23 lung) | growth (NCI-H226 lung) | growth (NCI-H322M lung) | growth (HOP-62 NSCLC) | growth (NCI-H460 lung) | growth (HOP-92 NSCLC) | growth (NCI-H522 lung) | growth (A549/ATCC NSCLC) | growth (786-0 renal) | growth (COLO 205 colon) |
| --- | --- | --- | --- | --- | --- | --- | --- | --- | --- | --- |
| O=C(NC(CSSCC(NC(=O)OCc1ccccc1)C(=O)O)C(=O)O)OCc1ccccc1 (stereo not given) | 93.2% (inactive) and 97.3% (inactive) | 86.1% (inactive) | 92.9% (inactive) and 102% (inactive) | 95% (inactive) and 81.8% (inactive) | 95% (inactive) and 107% (inactive) | 63.8% (inactive) and 78.5% (inactive) | 70.3% (inactive) | 80.5% (inactive) | 91.2% (inactive) and 91.1% (inactive) | 96.4% (inactive) and 91.5% (inactive) |
| Cc1ccc2cccc([N+](=O)[O-])c2n1 | 108% (inactive) and 95% (inactive) | 101% (inactive) | 110% (inactive) and 90.5% (inactive) | 103% (inactive) and 95.1% (inactive) | 117% (inactive) and 107% (inactive) | 123% (inactive) and 96.2% (inactive) | 90.2% (inactive) and 93.8% (inactive) | 103% (inactive) and 104% (inactive) | 118% (inactive) and 98.3% (inactive) | 104% (inactive) and 106% (inactive) |
| COc1ccc(/C=N/NC(N)=S)cc1 | 89.2% (inactive) | 105% (inactive) | 103% (inactive) | 93.4% (inactive) | 103% (inactive) | 68.4% (inactive) | 89.4% (inactive) | 82.1% (inactive) | 98.3% (inactive) | 106% (inactive) |
| CCN(CC)Cc1cc2[nH]c3c4ccc(Cl)cc4ncc3c2cc1OC | 68.4% (inactive) | 84.1% (inactive) and 93.4% (inactive) | 93.2% (inactive) and 87.2% (inactive) | 80.7% (inactive) and 87.9% (inactive) | 0.598% (active) and 14% (inactive) | 60.6% (inactive) and 78% (inactive) | 244% (inactive) and 12.6% (inactive) | 19.6% (inactive) and 44.1% (inactive) | 81% (inactive) and 86.3% (inactive) | -16.9% (active) and 1.13% (active) |
| O=[N+]([O-])c1cccc2ccc(N/N=C/c3ccccc3O)nc12 | 72.4% (inactive) and 98.3% (inactive) | 83.4% (inactive) and 99.5% (inactive) | 88.2% (inactive) and 94.8% (inactive) | 85% (inactive) and 97.9% (inactive) | 91.9% (inactive) and 98.4% (inactive) | 67.7% (inactive) and 77.7% (inactive) | 78.6% (inactive) and 89.2% (inactive) | 97.3% (inactive) and 90.9% (inactive) | 102% (inactive) and 85.9% (inactive) | 68.1% (inactive) and 111% (inactive) |
| CC(=O)c1cccc(OC(=O)c2ccccc2)c1 | 101% (inactive) | 101% (inactive) | 136% (inactive) | 104% (inactive) | 107% (inactive) | 82.9% (inactive) | 84.7% (inactive) | 99% (inactive) | 102% (inactive) | 107% (inactive) |
| CC(C)(C)OC(=O)NCCc1ccc(N)cc1 | 104% (inactive) | 94.9% (inactive) | 103% (inactive) | 96.1% (inactive) | 97.4% (inactive) | 88.4% (inactive) | 83.5% (inactive) | 91% (inactive) | 100% (inactive) | 110% (inactive) |
| O=C(NC(=O)c1ccc(F)c(Cl)c1)NC1CC1 | 104% (inactive) and 98.8% (inactive) | 99.6% (inactive) and 90.7% (inactive) | 113% (inactive) and 110% (inactive) | 107% (inactive) and 101% (inactive) | 100% (inactive) and 102% (inactive) | 99.8% (inactive) | 75.7% (inactive) and 85.1% (inactive) | 81.8% (inactive) and 99.2% (inactive) | 98.7% (inactive) and 94.1% (inactive) | 113% (inactive) and 108% (inactive) |
| CC(C)(C)OC(=O)c1ccc(NCc2cc(O)ccc2O)cc1 | 59.5% (inactive) | 9.37% (active) | 84.1% (inactive) | 45.1% (inactive) | 53.4% (inactive) | 17.5% (inactive) | -78.4% (active) | 40.9% (inactive) | -72.7% (active) | 10.8% (inactive) |
| O=C1C=CC(=O)N1Cc1ccco1 | 81.7% (inactive) | 97.1% (inactive) | 85.1% (inactive) | 94.7% (inactive) | 50.9% (inactive) | 102% (inactive) | 67.8% (inactive) | 92.1% (inactive) | 104% (inactive) | 89.2% (inactive) |
| N#CC1c2ccccc2C=CN1C(=O)c1ccccc1 (stereo not given) | 104% (inactive) and 112% (inactive) | 103% (inactive) and 89.1% (inactive) | 105% (inactive) and 103% (inactive) | 126% (inactive) and 101% (inactive) | 106% (inactive) and 98.9% (inactive) | 75.5% (inactive) | 103% (inactive) and 91.7% (inactive) | 104% (inactive) and 107% (inactive) | 107% (inactive) and 102% (inactive) | 126% (inactive) and 157% (inactive) |
